SMILES strings stand for the structures. Values joined by “and” are separate entries in the source; they are usually repeats but may differ in a detail not shown here. Equal entries are not always repeated. About 83,000 compounds went through this panel and 20% of them were active in at least one assay; those are over-represented in the sample as a whole.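 Cell lines were cultured in 96-well plates, exposed to a single compound concentration, and assessed for percent growth 48 hours later.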 Active and inactive are the calls of the source. How the source made its calls: active means growth percent below 10; inactive means the rest.

The first test relates to HOP-92 NSCLC. The test can be described thus: NCI-60 one-dose screen, 48 h (100 = growth as untreated, 0 = no growth, -100 = all killed). The following applies: 10 µM unless noted.
In the case of `CCC(CCCN(CC)CCc1ccccc1)OC(=O)c1cc(OC)c(OC)c(OC)c1` (centres undefined), the growth was 86.4% (inactive).
Take `CCC(CC)COC(=O)c1ccc(O)c(O)c1`: the growth is 31.1% (inactive).
`COC(=O)Nc1nc2ccc(C(=O)c3ccccc3)cc2[nH]1`: the growth was 65.7% (inactive) and 41.8% (inactive) and 35.3% (inactive).
Still for that read-out and setting: then `CC(=O)ON=C1C=CC(=C(C#N)c2ccccc2)C=C1`, with 33.1% (inactive); and `NC(=O)/C=C/C(=O)c1c(Cl)cccc1Cl`, with -99.3% (active).
Still for that read-out and setting: then `CCCCCCCCCCCCCCCC[N+](C)(CCO)Cc1cnc[nH]1` (centres undefined), with -55.8% (active).
On to `Oc1c(Br)cc(Cl)cc1C(c1cc(Cl)cc(Br)c1O)C(Cl)(Cl)Cl`, for which the growth was -33.5% (active).
On the same count and under the same terms, then `CC1OC2CC(=O)OC2C2=C1C(=O)c1c(O)cccc1C2=O` (centres undefined), with -92% (active).
On the same count and under the same terms, then `CC(C)(C)c1ccc(O)c(C2CCCCC2)c1`, with 96.6% (inactive).
On the same count and under the same terms, then `Oc1c(Cl)cc(Cl)c2cccnc12`, with 49.7% (inactive); and `CCN(CC)CC(C)(C)C(=O)/C=C/c1ccc(Cl)c(Cl)c1`, with -3.59% (active); and `CN(C)CCOc1ccc2c(c1)C(=O)/C(=C\c1ncc([N+](=O)[O-])n1C)C2`, with -54.3% (active).
Turning to `C/C=C1\SC(=S)NC1=O`, the growth is 94.2% (inactive).
Same read-out and setting: next, `CCOC(=O)/C(=C\c1ccc(-c2ccccc2)cc1)C(C)=O`: 101% (inactive).
On the same count and under the same terms, next, `N#CSCc1ccc(CSC#N)c(Cl)c1`: 4.78% (active); `CNC(=O)N/N=C/c1ccc([N+](=O)[O-])o1`: 101% (inactive); `Cc1cc2nc(CS)[nH]c2cc1C`: 88.9% (inactive).
On the same count and under the same terms, then `N#CC1C(=O)SC2c3ccccc3C(=O)c3ccccc3C12` (centres undefined), with 71.8% (inactive); and `Nc1nc(N)c2c(ccc3c2ccn3Cc2cccc([N+](=O)[O-])c2)n1`, with -72.1% (active); and `Cn1c2c(c3ccccc31)CCN1C[C@@H]3CCCC[C@H]3C[C@@H]21`, with 33.4% (inactive).
With `Oc1c(Br)c(Br)c(O)c(Br)c1Br`, the growth was 142% (inactive).
The same measure, in the same setting: then `O=C(Nc1ccccc1)Oc1c(Cl)c(Cl)c(Cl)c(Cl)c1Cl`, with 74.9% (inactive) and 63.8% (inactive).
The same measure, in the same setting: next, `Nc1ncnc2c1ncn2C1OC(CO)C(O)C1O` (centres undefined): 93.4% (inactive) and 100% (inactive) and 89.5% (inactive); `Nc1nc(N)c2nc(CNc3ccc(C(=O)NC(CCC(=O)O)C(=O)O)cc3)cnc2n1` (centres undefined): 69.9% (inactive) and 43.7% (inactive).
With `O=C(CC1(O)C(=O)Nc2c(Cl)ccc(Cl)c21)c1ccc(Cl)cc1Cl` (centres undefined), the growth is 92.5% (inactive).
The same measure, in the same setting: next, `O=C(/C=C\c1ccccc1)N1c2ccccc2CC1c1c[nH]c2ccccc12` (centres undefined): 47.5% (inactive); `CC1=CC(O)C2CC1C2(C)C` (centres undefined): 100% (inactive) and 78.2% (inactive); `CCN1/C(=C\c2cc[n+](CC)c3ccccc23)C=Cc2ccccc21`: -21.9% (active).
Still for that read-out and setting: then `CC(C)c1ccc2nc3ccc(C(=O)NCCN4CCN(c5ccccc5)CC4)cn3c(=O)c2c1`, with 58.1% (inactive); and `O=C(O)C1C2CC3C(OC(=O)C31)C2Br` (centres undefined), with 91% (inactive) and 94.2% (inactive); and `NC(=S)N/N=C/c1ccc(Cl)s1`, with 97.5% (inactive).
On the same count and under the same terms, next, `CCN(CC)CCOc1ccc(-c2nc3cc(Cl)ccc3s2)cc1`: 19.3% (inactive).

The next test concerns NCI-H522 lung. Described as above. The following applies: 10 µM unless noted.
Regarding `CCC(CCCN(CC)CCc1ccccc1)OC(=O)c1cc(OC)c(OC)c(OC)c1` (centres undefined), the growth was 69.6% (inactive).
On to `CCC(CC)COC(=O)c1ccc(O)c(O)c1`, for which the growth is -5.6% (active).
Same read-out and setting: then `COC(=O)Nc1nc2ccc(C(=O)c3ccccc3)cc2[nH]1`, with -11.7% (active) and -16.9% (active) and -32.5% (active); and `CC(=O)ON=C1C=CC(=C(C#N)c2ccccc2)C=C1`, with -24.2% (active).
The same measure, in the same setting: then `NC(=O)/C=C/C(=O)c1c(Cl)cccc1Cl`, with -59.5% (active); and `CCCCCCCCCCCCCCCC[N+](C)(CCO)Cc1cnc[nH]1` (centres undefined), with -72.2% (active); and `Oc1c(Br)cc(Cl)cc1C(c1cc(Cl)cc(Br)c1O)C(Cl)(Cl)Cl`, with -9.4% (active).
Still for that read-out and setting: then `CC1OC2CC(=O)OC2C2=C1C(=O)c1c(O)cccc1C2=O` (centres undefined), with -89.1% (active); and `CC(C)(C)c1ccc(O)c(C2CCCCC2)c1`, with 83.6% (inactive).
Take `Oc1c(Cl)cc(Cl)c2cccnc12`: the growth is 65.2% (inactive) and 71.8% (inactive).
With `CCN(CC)CC(C)(C)C(=O)/C=C/c1ccc(Cl)c(Cl)c1`, the growth was -48.3% (active).
Still for that read-out and setting: next, `CN(C)CCOc1ccc2c(c1)C(=O)/C(=C\c1ncc([N+](=O)[O-])n1C)C2`: -59.8% (active).
On the same count and under the same terms, then `C/C=C1\SC(=S)NC1=O`, with 103% (inactive); and `CCOC(=O)/C(=C\c1ccc(-c2ccccc2)cc1)C(C)=O`, with 87.6% (inactive); and `N#CSCc1ccc(CSC#N)c(Cl)c1`, with 15.7% (inactive).
Same read-out and setting: then `CNC(=O)N/N=C/c1ccc([N+](=O)[O-])o1`, with 85.2% (inactive).
`Cc1cc2nc(CS)[nH]c2cc1C`: the growth was 74.7% (inactive).
Still for that read-out and setting: then `N#CC1C(=O)SC2c3ccccc3C(=O)c3ccccc3C12` (centres undefined), with 94.9% (inactive); and `Nc1nc(N)c2c(ccc3c2ccn3Cc2cccc([N+](=O)[O-])c2)n1`, with -84.3% (active); and `Cn1c2c(c3ccccc31)CCN1C[C@@H]3CCCC[C@H]3C[C@@H]21`, with 6.33% (active).
Still for that read-out and setting: next, `Oc1c(Br)c(Br)c(O)c(Br)c1Br`: -88% (active); `O=C(Nc1ccccc1)Oc1c(Cl)c(Cl)c(Cl)c(Cl)c1Cl`: 87.9% (inactive).
Same read-out and setting: then `Nc1ncnc2c1ncn2C1OC(CO)C(O)C1O` (centres undefined), with 106% (inactive) and -20.2% (active) and 110% (inactive); and `Nc1nc(N)c2nc(CNc3ccc(C(=O)NC(CCC(=O)O)C(=O)O)cc3)cnc2n1` (centres undefined), with 35% (inactive) and 38.7% (inactive); and `O=C(CC1(O)C(=O)Nc2c(Cl)ccc(Cl)c21)c1ccc(Cl)cc1Cl` (centres undefined), with 76.2% (inactive).
In the case of `O=C(/C=C\c1ccccc1)N1c2ccccc2CC1c1c[nH]c2ccccc12` (centres undefined), the growth was 30.2% (inactive).
On the same count and under the same terms, then `CC1=CC(O)C2CC1C2(C)C` (centres undefined), with 86.2% (inactive) and 92% (inactive).
`CCN1/C(=C\c2cc[n+](CC)c3ccccc23)C=Cc2ccccc21`: the growth is 12.4% (inactive).
Still for that read-out and setting: then `CC(C)c1ccc2nc3ccc(C(=O)NCCN4CCN(c5ccccc5)CC4)cn3c(=O)c2c1`, with 67.4% (inactive); and `O=C(O)C1C2CC3C(OC(=O)C31)C2Br` (centres undefined), with 72.9% (inactive) and 95.6% (inactive); and `NC(=S)N/N=C/c1ccc(Cl)s1`, with 98.6% (inactive).
Still for that read-out and setting: then `CCN(CC)CCOc1ccc(-c2nc3cc(Cl)ccc3s2)cc1`, with -39.5% (active).
